# Assay results: the supplement of paper PMC12297408
# “And” between values parts separate entries of the source, which are not always exact repeats. Equal values may be shown once. Where a name gives a salt, the structure may show the parent alone. Values without a mark were called inactive.
# System: Plasmodium falciparum NF54/iGP1_RE9H ulg8 stage V gametocytes
# Test: gametocyte viability (luciferase signal relative to DMSO control) (% of DMSO control); higher = less gametocytocidal activity, active = 50 or less
# Details: exposure time: 72 h
# Summary of the method: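 Gametocyte viability is reported relative to the average of DMSO vehicle wells on the same plate. The assay used day-12 stage V NF54/iGP1_RE9Hulg8 gametocytes at ~2.5% gametocytemia and 3% hematocrit, in 0.5% Albumax II medium, added to 96-well plates of compounds spotted in nanolitre volumes for final 10 µM or 1 µM, one well each. After 72 h at 37 °C, 90 µl was mixed with 10 µl D-luciferin (30 mg/ml), and luminescence was recorded with an IVIS Lumina II.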
Compound,gametocyte viability (concentration: 1 µM),gametocyte viability (concentration: 10 µM)
CNC(=O)c1cc(COc2nnc(Nc3ccc(Cl)cc3)c3ccoc23)ccn1 [Telatinib (BAY 57-9352)],115,115
COc1ccc2c3n(c(=NC(=O)c4cccnc4)nc2c1OC)CCN3,94.4,101
Cc1c(NC(=O)OC[C@@H]2COCCN2)cn2ncnc(Nc3ccc4c(cnn4Cc4cccc(F)c4)c3)c12,85.8,96
CCOc1cc2ncc(C#N)c(Nc3ccc(OCc4ccccn4)c(Cl)c3)c2cc1NC(=O)/C=C/CN(C)C [Neratinib (HKI-272)],103,104
Cc1nc(Nc2ncc(C(=O)Nc3c(C)cccc3Cl)s2)cc(N2CCN(CCO)CC2)n1,95.3,87.3
CN(C)Cc1cccc(N=C(c2ccccc2)c2c(O)[nH]c3cc(C(=O)N(C)C)ccc23)c1,116,121
NC1(c2ccc(-c3nc4ccn5c(=O)[nH]nc5c4cc3-c3ccccc3)cc2)CCC1 [MK-2206 dihydrochloride],97.5,63.9
Cc1ccc(NC(=O)c2ccc(CN3CCN(C)CC3)cc2)cc1Nc1nc(-c2cccnc2)cs1 [Masitinib (AB1010)],104,80.3
Cc1ncc(-c2ccnc(Nc3ccc(S(C)(=O)=O)cc3)n2)n1C(C)C,115,119
OCCn1cc(-c2cnc3nnn(Cc4ccc5ncccc5c4)c3n2)cn1,93.3,98.6
Cn1cc(C2=C(c3cn(CCCSC(=N)N)c4ccccc34)C(=O)NC2=O)c2ccccc21 [Ro 31-8220 mesylate],123,78.9
COC(=O)Nc1ccc(-c2nc(N3CCOCC3)c3cnn(C4CCN(C(=O)OC)CC4)c3n2)cc1,97.3,97.2
O=S(=O)(c1cccc2c(I)cccc12)N1CCCNCC1,102,94.1
Cc1cc2ncc(-c3ccccc3)nc2cc1C,91.2,70.6
Cn1cc(C2=C(c3ccc(Cl)cc3Cl)C(=O)NC2=O)c2ccccc21,97.8,112
O=C(Nc1c[nH]nc1-c1nc2ccc(CN3CCOCC3)cc2[nH]1)NC1CC1,131,113
Cn1cnc2c(NCc3ccccc3)nc(NCCO)nc21 [Olomoucine],95.2,91.5
O=c1c(-c2ccc(O)cc2)coc2cc(O)ccc12 [Daidzein],116,109
O=Nc1c(-c2c(O)[nH]c3ccccc23)[nH]c2ccccc12 [Indirubin-3'-monooxime],90.1,86.8
C[S+]([O-])c1ccc(-c2nc(-c3ccc(F)cc3)c(-c3ccncc3)[nH]2)cc1 (stereo not given),97.2 and 103,109 and 105

Compound,gametocyte viability (concentration: 1 µM),gametocyte viability (concentration: 10 µM)
Cn1cc(-c2ccc3nnc(C(F)(F)c4ccc5ncccc5c4)n3n2)cn1,98.2,118
O=C(O)c1ccc2c(c1)nc(Nc1cccc(Cl)c1)c1ccncc12,101,107
O=P(O)(O)C(O)c1ccc2ccccc2c1 (stereo not given) [Hydroxy-2-naphthalenylmethylphosphonic acid],95.7,90.5
Cc1cn(-c2cc(NC(=O)c3ccc(C)c(Nc4nccc(-c5cccnc5)n4)c3)cc(C(F)(F)F)c2)cn1 [Nilotinib (AMN-107)],111,107
COC(=O)Nc1ccc(-c2nc(N3CCOCC3)c3cnn(C4CCN(Cc5cccnc5)CC4)c3n2)cc1,115,117
O=C(NOCC(O)CO)c1cc(Br)c(F)c(F)c1Nc1ccc(I)cc1F (stereo not given),99.1,97.3
N#C/C(=C\c1cc(Cl)cc(Cl)c1)c1cccnc1,98.1,101
Cc1[nH]c(/C=C2\C(=O)Nc3ccccc32)c(C)c1CCC(=O)O,96.9,105
O=S(=O)(c1cccc2cnccc12)N1CCCNCC1,101,110
CN(C)C/C=C/C(=O)Nc1cc2c(Nc3ccc(F)c(Cl)c3)ncnc2cc1O[C@H]1CCOC1 [Afatinib (BIBW2992)],92,93.5
Cc1ccc(-n2nc(C(C)(C)C)cc2NC(=O)Nc2ccc(OCCN3CCOCC3)c3ccccc23)cc1 [BIRB 796 (Doramapimod)],96,98.8
Cc1nc(N)sc1-c1ccnc(Nc2ccc(N3CCOCC3)cc2)n1,107,108
Cn1cnc2c(F)c(Nc3ccc(Br)cc3Cl)c(C(=O)NOCCO)cc21 [AZD6244 (Selumetinib)],102,105
COc1ncc(-c2ccc3nccc(-c4ccnnc4)c3c2)cc1NS(=O)(=O)c1ccc(F)cc1F,100,103
Nc1ncnc2c1c(-c1cccc(OCc3ccccc3)c1)cn2C1CC(CN2CCCC2)C1 (stereo not given),94.4,84
Cc1cnc(NC(=O)Nc2cc(Br)c(C)cc2OC[C@@H]2CNCCO2)cn1,102,113
N#CC1(c2ccc(NC(=O)c3cccnc3NCc3ccncc3)cc2)CCCC1 [Apatinib (YN968D1)],96,95.4
Cc1ccc(NC(=O)c2ccc(CN3CCN(C)CC3)cc2)cc1Nc1nccc(-c2cccnc2)n1 [Imatinib (Gleevec)],104,110
C=CC(=O)Nc1cccc(Sc2nc(Nc3ccc(N4CCN(C)CC4)cc3)ncc2Cl)c1,87.2,72.7
CCCNC(=O)Nc1ccc(Oc2ncnc3cc(OC)c(OC)cc23)cc1Cl,97.6,104
